Data on 96 sequences can be found in the supplement of paper PMC3334620.

In all, about 33,000 sequences were measured (“E-score (-0.5 to 0.5)”: median about -0.012, highest 2% from about 0.27 on). The entries come from a sample that favours the highest values as a whole.

The test addresses T1, Vhr1 (UniProt P40522).
T1 sequence: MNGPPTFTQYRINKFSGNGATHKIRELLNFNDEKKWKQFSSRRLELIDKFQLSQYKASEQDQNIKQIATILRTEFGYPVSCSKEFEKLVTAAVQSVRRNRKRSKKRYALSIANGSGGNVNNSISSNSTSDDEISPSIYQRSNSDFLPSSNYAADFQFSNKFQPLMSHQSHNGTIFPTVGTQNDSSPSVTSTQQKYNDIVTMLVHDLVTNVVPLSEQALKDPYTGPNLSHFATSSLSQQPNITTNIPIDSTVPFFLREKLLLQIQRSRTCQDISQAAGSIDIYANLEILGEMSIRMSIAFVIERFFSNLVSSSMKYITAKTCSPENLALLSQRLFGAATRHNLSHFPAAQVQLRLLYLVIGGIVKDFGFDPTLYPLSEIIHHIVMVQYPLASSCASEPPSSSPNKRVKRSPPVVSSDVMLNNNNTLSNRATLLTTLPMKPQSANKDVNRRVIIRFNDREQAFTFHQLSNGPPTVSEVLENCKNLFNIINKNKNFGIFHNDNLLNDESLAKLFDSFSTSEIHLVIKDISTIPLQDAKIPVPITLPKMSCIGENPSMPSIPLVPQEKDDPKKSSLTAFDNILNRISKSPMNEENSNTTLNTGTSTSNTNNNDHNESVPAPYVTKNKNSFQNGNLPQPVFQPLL
The test can be described thus: PBM E-score (8-mer binding enrichment) (E-score (-0.5 to 0.5)); higher = stronger / more preferred TF binding. Particulars: protein concentration: 200 nM; construct: GST-full length. The method in brief:
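Yeast transcription factors carrying a GST tag, as full-length proteins or DNA-binding domains, were produced by PURExpress in vitro transcription/translation. About 100-200 nM protein was applied to universal all-10-mer Agilent arrays, double-stranded by primer extension on fresh or once-stripped slides. Bound protein was detected with fluorescent anti-GST, and scans were normalised with masliner. The Universal PBM Analysis Suite gave each ungapped eight-base word, pooled with its reverse complement, an E-score, a modified Wilcoxon-Mann-Whitney statistic.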
With GCACCCCA, the “PBM E-score” value was 0.151.

In the case of GTTAACGA, the “PBM E-score” value is -0.043.

As to AACCATGA, the “PBM E-score” value is 0.351.

For TAGGTTGA, the “PBM E-score” value turned out to be 0.0773.

With AGTCGCAC, the “PBM E-score” value amounted to 0.296.

Take ATCACTGC: the “PBM E-score” value amounted to 0.289.

Take CGCCCGAA: the “PBM E-score” value amounted to -0.0969.

CCCCACCA: the “PBM E-score” value is 0.0983.

As to ACCGCGCG, the “PBM E-score” value was found to be 0.336.

For the sequence GACAGCAA, the “PBM E-score” value amounted to -0.0406.

As for CATGGGAC, the “PBM E-score” value is 0.02.

In the case of TGGTCACA, the “PBM E-score” value was found to be 0.035.

Regarding GTAGTCAA, the “PBM E-score” value is 0.262.

Take ACACACCC: the “PBM E-score” value is 0.198.

Consider CCTGATGC, for which the “PBM E-score” value is -0.0265.

As for CGTTGCCC, the “PBM E-score” value is -0.166.

For the sequence CGCCCGAC, the “PBM E-score” value was 0.342.

In the case of GAGGAATC, the “PBM E-score” value came to 0.0804.

On to ACCACATA, for which the “PBM E-score” value is 0.125.

With CTTGCAAC, the “PBM E-score” value came to 0.0737.

Turning to ACATTTAT, the “PBM E-score” value was -0.0139.

As to AACACACC, the “PBM E-score” value was 0.27.

On to TAGAGTCA, for which the “PBM E-score” value amounted to 0.355.

Turning to GAAAATTC, the “PBM E-score” value was -0.274.

On to CCCCTACG, for which the “PBM E-score” value stood at -0.139.

Regarding ATAGCTCA, the “PBM E-score” value was 0.0225.

As for AGCACTGG, the “PBM E-score” value is -0.0591.

In the case of GAGTCGCC, the “PBM E-score” value is 0.424.

With CGAATAAG, the “PBM E-score” value was 0.0236.

With ACTCCAGA, the “PBM E-score” value was 0.0505.

For CAATCACG, the “PBM E-score” value is 0.211.

On to GGTACTTA, for which the “PBM E-score” value stood at -0.103.

For CGTCAGGC, the “PBM E-score” value is -0.213.

Turning to GCATATGA, the “PBM E-score” value is 0.19.

Consider ACGAATCC, for which the “PBM E-score” value is 0.117.

On to ATTCTATC, for which the “PBM E-score” value turned out to be -0.154.

CCAACGCC: the “PBM E-score” value worked out at -0.203.

Consider GCTGCCAA, for which the “PBM E-score” value was -0.0372.

For the sequence ATAGCATG, the “PBM E-score” value was -0.034.

With ACCCATAC, the “PBM E-score” value turned out to be 0.222.

Regarding GGAGTCGA, the “PBM E-score” value is 0.122.

Turning to ACACACCT, the “PBM E-score” value worked out at 0.283.

Turning to GTATCATA, the “PBM E-score” value turned out to be 0.288.

In the case of AGCCACAT, the “PBM E-score” value is 0.22.

As for AGCCGTCA, the “PBM E-score” value came out at -0.0405.

Regarding CAGTTGCG, the “PBM E-score” value was 0.107.

Take TCAATTGA: the “PBM E-score” value worked out at -0.0329.

For ATGCATCC, the “PBM E-score” value worked out at -0.152.

For the sequence GTTTGAAA, the “PBM E-score” value is -0.0935.

With AACTAGTT, the “PBM E-score” value was -0.125.

With ATGTGTCA, the “PBM E-score” value was determined as 0.143.

Take CCTGCACA: the “PBM E-score” value was -0.0959.

ATCAGAAC: the “PBM E-score” value is 0.0119.

For the sequence ACTCCACA, the “PBM E-score” value amounted to 0.277.

Turning to AGCCAGTG, the “PBM E-score” value was 0.00862.

Turning to CGTGGGAG, the “PBM E-score” value came out at 0.0618.

Turning to CAACTATC, the “PBM E-score” value was 0.125.

As for CGTCACCC, the “PBM E-score” value is -0.047.

Take ACTGGTGG: the “PBM E-score” value was 0.0234.

As to AAGTTTGT, the “PBM E-score” value is -0.034.

Take GCGAACAC: the “PBM E-score” value turned out to be -0.0481.

For the sequence AGAAATCT, the “PBM E-score” value was -0.217.

In the case of CTAGAGGC, the “PBM E-score” value stood at -0.341.

For CGTCGCGC, the “PBM E-score” value was 0.0614.

Regarding TACTAACA, the “PBM E-score” value is 0.145.

As for ATGAATCG, the “PBM E-score” value was 0.214.

In the case of AGAGCCCT, the “PBM E-score” value came out at -0.165.

As for AGAGTCTC, the “PBM E-score” value was 0.191.

For ATGATATC, the “PBM E-score” value was 0.0491.

In the case of ATACTCAG, the “PBM E-score” value came out at 0.274.

As for CTCATCAG, the “PBM E-score” value worked out at 0.312.

AGAATCAA: the “PBM E-score” value amounted to 0.0929.

On to AACCCACT, for which the “PBM E-score” value was found to be 0.246.

Turning to CCTCACCA, the “PBM E-score” value came to -0.00516.

For ATTATTGC, the “PBM E-score” value was -0.0063.

On to CCCCCAGC, for which the “PBM E-score” value is -0.15.

As to ACCCCAAT, the “PBM E-score” value was determined as -0.0588.

Take GCCATGAC: the “PBM E-score” value stood at 0.0961.

As for AAGTAACA, the “PBM E-score” value was 0.0225.

As to AATCACAC, the “PBM E-score” value stood at 0.316.

For TGAGTCAA, the “PBM E-score” value was 0.419.

Turning to CATGATTC, the “PBM E-score” value amounted to 0.424.

In the case of GATAGTCA, the “PBM E-score” value came to 0.357.

As to AGAAGCGA, the “PBM E-score” value is -0.0198.

Consider ATCAGGTA, for which the “PBM E-score” value worked out at 0.193.

As for CTAATCAC, the “PBM E-score” value was found to be 0.27.

Consider ATGGGTGA, for which the “PBM E-score” value is 0.322.

With ATCGCCTA, the “PBM E-score” value was found to be 0.0387.

Consider ATGCTAAG, for which the “PBM E-score” value is -0.0834.

On to AACACACG, for which the “PBM E-score” value is 0.00318.

For the sequence GCTCCTCA, the “PBM E-score” value is -0.363.

Take GTTTCCTA: the “PBM E-score” value was -0.206.

In the case of AAGGGTGC, the “PBM E-score” value worked out at -0.0494.

GACTTGTA: the “PBM E-score” value was determined as 0.0565.

Take GCTCATAC: the “PBM E-score” value came to -0.135.

As to AAATAGTG, the “PBM E-score” value is -0.149.
